Source: PubChem (National Center for Advancing Translational Sciences (NCATS))
In the library only some 19% were active in any assay of this set; here they are far more common.
HT1080-NT tox: qHTS for induction of synthetic lethality in tumor cells producing 2HG: qHTS for the HT-1080-NT fibrosarcoma cell line | AID 686970, 2013 | HT-1080-NT fibrosarcoma viability, CellTiter-Glo ATP luminescence, 48 h | Potency, µM (series often up to 46.1 µM), actives largely listed as cytotoxic | 360,000 tested, 1.6% active;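 further: NT is the 2HG producing partner of a matched IDH1 knockdown line; nearly all actives have a fitted effect of over 55% in size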
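Viability by CellTiter-Glo luminescence after 48 h compound exposure at 37C of HT-1080-NT cells (750/well, RPMI, 5% FBS). % activity scaled between DMSO wells and medium-only wells, then curve-fitted and categorized by curve class.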
IL-1B inflam inh: qHTS for Inhibitors of Inflammasome Signaling: IL-1-beta AlphaLISA Primary Screen; THP-1 LPS/ATP IL-1B secretion, AlphaLISA, 16 h; active compounds read low; activity change, % at 57.5 µM; 360,000 tested, 4.7% active; AID 743279, 2014; in the data active means activity change below about -50%; inconclusive means mostly about -30% to -49%
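Secreted IL-1B measured by AlphaLISA bead assay after 16 h compound exposure of THP-1 cells; compounds (final up to 57.5 uM) added 1 h before LPS (250 ng/mL) and ATP (1.25 mM) stimulation; lower signal means less secretion.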
HT1080 IDH1KD tx: qHTS for induction of synthetic lethality in tumor cells producing 2HG: qHTS for the HT-1080-IDH1KD cell line; HT-1080 IDH1 knockdown viability, ATP luminescence, 48 h; Potency, µM (doses to about 46.1 µM), actives largely listed as cytotoxic; 360,000 tested, 2% active
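IDH1KD HT-1080 cells, 750/well, RPMI + 5% FBS; compound pinned after 2 h settling; 48 h, 37 °C; CellTiter-Glo luminescence; % activity normalised to DMSO and no-cell wells; curves fitted, classed by r2 and efficacy.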
DT40 TDP1 CPT: qHTS for Inhibitors of human tyrosyl-DNA phosphodiesterase 1 (TDP1): qHTS in cells in presence of CPT. Potency, µM (doses to about 46.2 µM), actives largely listed as inhibitors. chicken DT40 Tdp1-/-;hTDP1 cells + 20 nM CPT, ATP luminescence, 48 h. 420,000 tested, 12% active; further: nearly all actives have a fitted effect of over 55% in size
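Chicken DT40 Tdp1-/- cells complemented with human TDP1, 400 cells/well, exposed to compounds plus 20 nM camptothecin for at least 48 h at 37 C; viability read as ATP content by CellTiter-Glo luminescence.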
TDP1 cell noCPT: qHTS for Inhibitors of human tyrosyl-DNA phosphodiesterase 1 (TDP1): qHTS in cells in absence of CPT | DT40 Tdp1-/- hTDP1 cells, no CPT, ATP luminescence, 48 h | Potency, µM (series often up to 46.2 µM), hits mostly inhibitors | 420,000 tested, 15% active | AID 686978, 2013; further: nearly all actives have a fitted effect of over 55% in size
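Camptothecin absent (DMSO only). Human TDP1-complemented DT40 knockout cells, 400 cells/well, 37 °C for minimum 48 hr; ATP measured via CellTiter-Glo, 30 min dark incubation, luminescence.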
Each line names hits and unclear results; the compound was inactive in the other large screens. Unless noted, the call rests on the fitted dose curve; in most records, active means well fitted curve in the direction sought with a large enough effect; inconclusive means small, poorly fitted or top-dose-only effect, or another doubt; inactive means no such curve, though single readings can be large; an effect the other way counts as inactive or inconclusive.

COC(=O)c1cnc(Nc2nc(C(N)c3ccccc3Cl)cs2)nc1C(F)(F)F (configuration not stated)	HT1080-NT tox inconclusive, HT1080 IDH1KD tx inconclusive, DT40 TDP1 CPT inconclusive, TDP1 cell noCPT 25.9µM
COC(=O)C[C@H]1C[C@H]2c3cc(NC(=O)Cc4ccncc4)ccc3O[C@H]2[C@@H](CO)O1	TDP1 cell noCPT inconclusive
CC(=O)c1nn(-c2ccccc2)cc1C(=O)c1ccc(C)cc1	DT40 TDP1 CPT inconclusive, TDP1 cell noCPT 23µM
O=C(NCC1COc2ccccc2O1)c1c[nH]c2ccc(S(=O)(=O)N3CCOCC3)cc2c1=O (configuration not stated)	DT40 TDP1 CPT 12µM, TDP1 cell noCPT 13µM
O=C(c1cccc(S(=O)(=O)NCc2ccccc2)c1)N1CCCC(C(F)(F)F)C1 (configuration not stated)	TDP1 cell noCPT inconclusive
O=C1c2ccccc2NC(c2ccccc2)N1Cc1ccco1 (configuration not stated)	none
CC(=O)Oc1ccc2ccccc2c1C(NC(=O)C(C)C)c1cccc([N+](=O)[O-])c1 (configuration not stated)	HT1080-NT tox inconclusive, IL-1B inflam inh -74, DT40 TDP1 CPT inconclusive, TDP1 cell noCPT inconclusive
CC(=O)Nc1ccc(NC(=O)CCn2nnc3ccccc32)cc1	DT40 TDP1 CPT inconclusive, TDP1 cell noCPT 23µM
O=C(Nc1ccc(N2CCCCC2)c(S(=O)(=O)Nc2ccccc2Cl)c1)c1cccnc1	IL-1B inflam inh inconclusive, TDP1 cell noCPT inconclusive
COCCN(Cc1cn[nH]c1-c1ccc2cc(OC)ccc2c1)C(C)C	none
CN1/C(=C\C(=O)Nc2ccc(F)cc2)C(C)(C)c2ccccc21	DT40 TDP1 CPT inconclusive, TDP1 cell noCPT inconclusive
CC(C)(C)OC(=O)N[C@H](Cc1ccccc1)C(=O)N1CCC[C@@H]1C(=O)O	none
COc1ccc(-c2csc(N(Cc3ccccc3)C(=O)COc3ccc(Cl)cc3)n2)cc1	DT40 TDP1 CPT 21µM, TDP1 cell noCPT 18µM
O=C(Cc1nnc(NC(=O)Nc2ccc(F)cc2)s1)NCc1ccccc1	none
O=C(NN1C(=O)c2ccccc2NC1c1ccoc1)c1ccccc1 (configuration not stated)	none
CN1CCN(c2cc(N3CCc4ccccc4C3)c(F)cc2[N+](=O)[O-])CC1	IL-1B inflam inh -51, DT40 TDP1 CPT 16µM, TDP1 cell noCPT 21µM
COC(=O)c1cc2n(n1)CCN(Cc1ccc(C)cc1)C2=O	none
CCOc1ccc(NC(=S)N2CCC(NC(=O)C3CCCCC3)CC2)cc1	none
Cc1cc(Nc2ccc(F)cc2)c2ccccc2n1	DT40 TDP1 CPT inconclusive, TDP1 cell noCPT inconclusive
Cn1c(=O)n(C)c2cc(NS(=O)(=O)c3ccccc3)c(NCc3ccccc3)cc21	DT40 TDP1 CPT 14.6µM, TDP1 cell noCPT inconclusive (no result: HT1080-NT tox, IL-1B inflam inh, HT1080 IDH1KD tx)
CN(CC(=O)Nc1ccc(N2CCOCC2)cc1)C(=O)CSc1ccc(F)cc1	none
COc1ccccc1CN1CCC2(CC1)CCN(C(=O)c1cc(C(F)(F)F)cc(C(F)(F)F)c1)CC2	DT40 TDP1 CPT inconclusive, TDP1 cell noCPT 21µM (no result: HT1080-NT tox, IL-1B inflam inh, HT1080 IDH1KD tx)
Cc1ccc(C)c(NC(=O)CN(C)C(=O)c2ccc(-c3cccc(C(F)(F)F)c3)o2)c1	DT40 TDP1 CPT inconclusive, TDP1 cell noCPT 15µM
CN(C)c1ccccc1C(=O)N1CCCC(Nc2ccc(F)cc2)C1 (configuration not stated)	none
COC(=O)c1ccccc1NC(=O)C1CCCN(S(=O)(=O)c2ccc(F)cc2)C1 (configuration not stated)	DT40 TDP1 CPT 15µM, TDP1 cell noCPT 10µM
O=C(c1ccco1)N1CCN(c2ncnc3c2oc2ccccc23)CC1	DT40 TDP1 CPT 21µM, TDP1 cell noCPT 13µM
C[C@@H](NC(=O)c1ncn2c1c(=O)[nH]c1cccnc12)c1ccccc1	none
Cc1ccc2c(c1)-c1[nH]c(=S)ncc1CS2	DT40 TDP1 CPT inconclusive, TDP1 cell noCPT 18µM
COc1ccc2c(c1)C(CC(C)=O)N(c1ccc(-c3cccs3)cc1)C(c1ccsc1)=C2 (configuration not stated)	DT40 TDP1 CPT 3.66µM, TDP1 cell noCPT 4.61µM
Clc1ccc(-c2cn(-c3ccc(Cl)cc3)c3[n+]2CCCCC3)cc1	DT40 TDP1 CPT 8.2µM, TDP1 cell noCPT 7.3µM
CN(O)/C=c1/ccc2c(n1)C(=O)C=CC=2	HT1080-NT tox inconclusive, HT1080 IDH1KD tx inconclusive, DT40 TDP1 CPT 4.6µM, TDP1 cell noCPT 4.6µM
O=C1c2c(-c3ccc(Br)cc3)noc2CCN1Cc1cn(Cc2ccccc2)nn1	HT1080-NT tox inconclusive, HT1080 IDH1KD tx inconclusive, DT40 TDP1 CPT inconclusive, TDP1 cell noCPT 18µM
C=CC[C@@H](CC(=O)NCCO)C(=O)NCCOC(=O)[C@@H](CC=C)Cc1ccc(F)cc1	none
FC(F)(F)c1ccccc1-c1cc(N2CCNCC2)ncn1	none (no result: HT1080-NT tox, IL-1B inflam inh, HT1080 IDH1KD tx)
O=C(CCS(=O)(=O)c1ccccc1)Nc1ccccn1	none
COCCNC(=O)C1(C)CCCN(Cc2ccc(OCc3ccccc3)cc2)C1 (configuration not stated)	DT40 TDP1 CPT 26µM, TDP1 cell noCPT 21µM
CCc1nc2ccc(C(=O)NCc3cccs3)cn2c1N(CCC(C)C)CCN(C)C	HT1080-NT tox inconclusive, HT1080 IDH1KD tx inconclusive, DT40 TDP1 CPT inconclusive, TDP1 cell noCPT inconclusive
CC(=O)c1c(C)[nH]c(C(=O)Nc2cccc(S(=O)(=O)N3CCCCC3)c2)c1C	IL-1B inflam inh inconclusive, DT40 TDP1 CPT inconclusive, TDP1 cell noCPT 15µM
COc1cc(-c2noc(C)c2C(=O)NCCc2cccs2)cc(OC)c1OC	none
COC(=O)c1ccc(N2C(c3cc(OC)cc(OC)c3)=Cc3ccc(-c4cccnc4)cc3C2CC(=O)C2CC2)cc1 (configuration not stated)	DT40 TDP1 CPT inconclusive, TDP1 cell noCPT inconclusive
CN1CCN(S(=O)(=O)c2cccc(C(=O)N(C)Cc3c(F)cccc3Cl)c2)CC1	DT40 TDP1 CPT inconclusive, TDP1 cell noCPT inconclusive
Cc1ccc(NC(=S)NC2CCN(Cc3ccccc3)CC2)cc1C	DT40 TDP1 CPT inconclusive, TDP1 cell noCPT 25.9µM
CC(=O)c1c(C)[nH]c(C(=O)NC(C)c2ccccc2)c1C (configuration not stated)	DT40 TDP1 CPT inconclusive, TDP1 cell noCPT 16.4µM
CC(=O)Nc1cccc(-c2ccnc3c2CC(C(=O)NCc2cccc(Cl)c2)O3)c1 (configuration not stated)	HT1080-NT tox inconclusive, HT1080 IDH1KD tx inconclusive, DT40 TDP1 CPT 3.3µM, TDP1 cell noCPT 4.1µM
CN(C)S(=O)(=O)c1cccc(NC(=S)N/N=C/c2ccco2)c1	DT40 TDP1 CPT 4.61µM, TDP1 cell noCPT 5.8µM
S=C(NNc1cccc(Cl)c1)NC1CCCCC1	HT1080-NT tox inconclusive, IL-1B inflam inh -108.0, HT1080 IDH1KD tx 14.6µM, DT40 TDP1 CPT inconclusive, TDP1 cell noCPT inconclusive
O=C(Nc1nc2cc3c(cc2s1)OCO3)c1ccc(N2C(=O)CCC2=O)cc1	none
COc1ccc(Cl)cc1S(=O)(=O)Nc1ncn[nH]1	none
